{
  "source": "PubChem BioAssay (NCATS)",
  "note": "Inconclusive results are not listed. Where a call stands in place of a potency, no number is given. Calls of active or inactive are those of the source. Calls come from the whole dose curve; as a rule, active = well fitted curve in the direction sought with a large enough effect; inconclusive = small, poorly fitted or top-dose-only effect, or another doubt; inactive = no such curve, though single readings can be large or run the other way. Potency is the fitted concentration of half-maximal effect.",
  "data": [
    {"biological_target": "Metallo-beta-lactamase type 2 (Klebsiella pneumoniae) (UniProt C7C422)", "sequence (C7C422 whole entry, looked up)": "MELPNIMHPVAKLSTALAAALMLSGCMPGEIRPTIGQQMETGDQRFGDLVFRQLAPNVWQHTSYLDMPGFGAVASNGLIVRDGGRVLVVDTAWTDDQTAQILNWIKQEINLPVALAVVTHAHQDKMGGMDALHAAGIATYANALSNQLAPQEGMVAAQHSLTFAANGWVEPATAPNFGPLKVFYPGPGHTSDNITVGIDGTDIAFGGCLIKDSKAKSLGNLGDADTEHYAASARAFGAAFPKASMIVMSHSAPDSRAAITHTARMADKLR", "experiment": "qHTS to identify inhibitors of the New Delhi Metallo-beta-lactamase (NDM): assay validation screen against the NCATS LOPAC Collection (AID 1794843)", "conditions": "NDM-1 enzyme, nitrocefin hydrolysis, absorbance 485 nm; series mostly up to 38.4 µM", "outline": "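Nitrocefin hydrolysis (50 uM substrate stock) by NDM-1, 2 nM final, was followed by 485 nm absorbance after compound preincubation; buffer was 50 mM HEPES pH 7.0, 1 uM ZnSO4, 0.01% Tween20.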", "values": [
      {"smiles": "c1ccc(C(NCc2cccnc2)(c2ccccc2)c2ccccc2)cc1", "Potency": "inactive"},
      {"smiles": "O=C(O)C1=CC(=C(c2ccc(O)c(C(=O)O)c2)c2ccc(O)c(C(=O)O)c2)C=CC1=O", "Potency": "1260 nM (active)"},
      {"smiles": "CCCn1c(=O)c(C)cn2nc(N)nc12", "Potency": "inactive"},
      {"smiles": "CCCCOC(=O)NS(=O)(=O)c1sc(CC(C)C)cc1-c1ccc(Cn2c(CC)nc3c(C)cc(C)nc32)cc1", "Potency": "inactive"},
      {"smiles": "S=C(S)N1CCCC1", "Potency": "inactive"},
      {"smiles": "O=c1ccn([C@@H]2O[C@H](COP(=O)(O)OP(=O)(O)O)[C@@H](O)[C@H]2O)c(=O)[nH]1", "Potency": "inactive"},
      {"smiles": "NC(N)=NC(N)=Nc1cccc(Cl)c1", "Potency": "inactive"},
      {"smiles": "CCCCCC[C@@H]([C@@H](C)O)n1cnc2c(N)ncnc21", "Potency": "inactive"},
      {"smiles": "CC(C)NC[C@H](O)COc1ccc(CC(N)=O)cc1", "Potency": "inactive"},
      {"smiles": "Cc1nc2n(c(=O)c1CCN1CCC(c3noc4cc(F)ccc34)CC1)CCCC2O", "note": "(stereo not drawn)", "Potency": "inactive"},
      {"smiles": "COc1cc(/C=C(\\C#N)C(=O)Nc2nnc(C(F)(F)F)s2)ccc1OCc1ccc(C(F)(F)F)cc1C(F)(F)F", "Potency": "inactive"},
      {"smiles": "C#CCn1c(=O)c2c(ncn2C)n(C)c1=O", "Potency": "inactive"},
      {"smiles": "c1ccc2c(c1)CCC[C@H]2Nc1nc2ccccc2[nH]1", "Potency": "inactive"},
      {"smiles": "COc1ccccc1N1CCN(CCCCNC(=O)c2ccc3ccccc3c2)CC1", "Potency": "inactive"},
      {"smiles": "COCc1nc2c([nH]1)c(=O)n(C)c(=O)n2CC(C)C", "Potency": "inactive"},
      {"smiles": "Oc1ccc(/C=C/c2ccc(/C=C/c3ccc(O)cc3)c(Br)c2)cc1", "Potency": "inactive"},
      {"smiles": "CC(C)C[C@H](NC(=O)[C@H](O)[C@H](N)Cc1ccccc1)C(=O)O", "Potency": "inactive"},
      {"smiles": "CCN1C(=O)C=CC1=O", "Potency": "inactive"}
    ]}
  ]
}
